Assay results reported in PubChem BioAssay (NCI).
This is part of a sample that, as a whole, favours compounds with a hit. Of some 79,000 tested, about 15% had one in any assay. Unmarked numbers belong to inactive results. Calls of active or inactive are those of the source. Cut-off read from the data, not from the text of the source: active = growth inhibition above about 70%; inactive = the rest.

Tests used:
[1] = NCI Yeast Anticancer Drug Screen. Data for the rad50 strain (AID 155);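 note: 0% = growth of vehicle-only cultures of the same strain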; conditions: S. cerevisiae rad50 strain growth inhibition, stronger effect = higher value
Method in brief: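 A DNA repair-deficient yeast mutant serves as the test organism; compound-induced growth inhibition is calculated against vehicle-treated cells.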

[2] = NCI Yeast Anticancer Drug Screen. Data for the mec2-1 strain (AID 157); conditions: S. cerevisiae mec2-1 strain, stronger effect = higher value
Method in brief: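 Mutant yeast (mec2-1) grown with compound; growth inhibition relative to vehicle control reported.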

[3] = NCI Yeast Anticancer Drug Screen. Data for the sgs1 mgt1 strain (AID 161);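 note: 0% = growth of cultures given vehicle only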; conditions: S. cerevisiae sgs1 mgt1 strain, stronger effect = higher value
Method in brief: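 Growth of a repair-deficient yeast mutant was monitored after compound treatment and expressed as inhibition relative to vehicle-treated cultures.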

[4] = NCI Yeast Anticancer Drug Screen. Data for the cln2 rad14 strain (AID 165);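 note: 0% = growth equal to vehicle treated cultures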; conditions: S. cerevisiae cln2 rad14 strain, stronger effect = higher value
Method in brief: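 Readout is yeast growth inhibition versus vehicle-treated controls, using a strain with cln2 and rad14 alterations exposed to compound.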

[5] = NCI Yeast Anticancer Drug Screen. Data for the bub3 strain (AID 167); conditions: S. cerevisiae bub3 mutant strain, stronger effect = higher value
Method in brief: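 Inhibition values come from growth of compound-treated mutant yeast normalised to vehicle-treated controls.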

[6] = NCI Yeast Anticancer Drug Screen. Data for the mlh1 rad18 strain (AID 175); conditions: S. cerevisiae mlh1 rad18 strain growth inhibition, stronger effect = higher value
Method in brief: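 Genetically defined yeast (DNA repair-deficient) exposed to compounds; growth inhibition determined relative to vehicle.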

[7] = at 5.0 µM (retest, dose inferred, filed as 0.5)
[8] = at 50.0 µM (retest, dose inferred, filed as 5.0)

Row | Structure (SMILES) | growth inhibition [1, 7] | growth inhibition [1, 8] | growth inhibition ([1]; at 50.0 µM) | growth inhibition [2, 7] [%] | growth inhibition [2, 8] | growth inhibition ([2]; at 50.0 µM) | growth inhibition [3, 7] | growth inhibition [3, 8] | growth inhibition ([3]; at 50.0 µM) | growth inhibition [4, 7] [%] | growth inhibition [4, 8] | growth inhibition ([4]; at 50.0 µM) | growth inhibition [5, 7] | growth inhibition [5, 8] | growth inhibition ([5]; at 50.0 µM) | growth inhibition [6, 7] | growth inhibition [6, 8] | growth inhibition ([6]; at 50.0 µM)
1 | COC(=O)C(O)(/C(=N\O)c1ccccc1)c1ccccc1 (stereo not given) | 0% | 0% | 4.8% | 0 | -1% | 16.7% | 5% | 0% | 25.6% | -1 | -5% | 71.1% (active) | 0% | -8% | 29.1% | 0% | -2% | 8.35%
2 | O=C(/C(=C/c1ccc(Cl)cc1)c1ccccc1)c1ccc(O)cc1 | 94% (active) | 94% (active) | 95.8% (active) | 64 | 97% (active) | 95.5% (active) | 94% (active) | 94% (active) | 96.5% (active) | 53 | 92% (active) | 92.5% (active) | 89% (active) | 95% (active) | 97.3% (active) | 96% (active) | 95% (active) | 97% (active)
3 | O=C(CS)Nc1ccccc1 | 13% | 89% (active) | 65.4% | 18 | 91% (active) | 57.2% | 14% | 93% (active) | 61.1% | 9 | 87% (active) | 47.5% | 3% | 84% (active) | 56.2% | 16% | 95% (active) | 84.1% (active)
4 | CCOC(=O)Nc1nc2ccc(Cn3cccc3)cc2[nH]1 | 25% | 31% | 17.8% | 19 | 22% | -12.5% | 24% | 24% | 10.9% | 33 | 24% | 6.05% | 22% | 24% | -1.9% | 25% | 23% | -0.95%
5 | C=CCc1ccc2c(C)cc[n+](C)c2c1O | 12% | 99% (active) | 100% (active) | 19 | 99% (active) | 99.2% (active) | 21% | 99% (active) | 99% (active) | -17 | 99% (active) | 99.5% (active) | 1% | 99% (active) | 99.1% (active) | 23% | 99% (active) | 98.8% (active)
6 | COc1ccc(-c2nnc(C)nc2-c2ccc(OC)cc2)cc1 | 3% | -1% | 22.1% | -1 | 7% | 1.2% | 3% | 19% | 23.2% | -6 | -1% | 17.6% | 14% | 41% | 81.6% (active) | 0% | 2% | 13.2%
7 | Cn1c2c(c3nc(N)nc(N)c3c1=O)CCc1ccccc1-2 | 6% | 21% | 72.8% (active) | 0 | 31% | 26.3% | 8% | 39% | 69.5% | -2 | 37% | 42.8% | -1% | 39% | 68.5% | 0% | 36% | 44.4%
8 | CC(NC(=O)OCc1ccccc1)C(=O)NC(C(=O)O)C(C)C (stereo not given) | 29% | 66% | 63.1% | 22 | 46% | 38% | 27% | 65% | 60.6% | 37 | 48% | 59.6% | 37% | 84% (active) | 34.9% | 14% | 86% (active) | 74% (active)
9 | CC(C)(C)NCc1cc(Nc2ccnc3cc(Cl)ccc23)cc(-c2ccc(Cl)cc2)c1O | -6% | 19% | 14.7% | -4 | 17% | -16.1% | -5% | -15% | -9.6% | -2 | 18% | 68.5% | 7% | -8% | 2.1% | -1% | 22% | 20.5%
10 | C=CCCCCCCCCC(=O)CCCCCCCCC=C | 0% | 2% | 7.6% | -2 | 3% | 9.2% | -2% | 0% | -3.35% | 6 | 3% | 58.8% | -1% | 4% | 14% | -4% | 1% | 5.75%
